Compound activity (PubChem)
GLP-1R inv ag: GLP-1 receptor (human) inverse agonism; Potency, µM (titrated, usually from 38.3 µM), most hits filed as inhibitors; HEK293 GLP-1R CRE-luciferase, luminescence, 24 h; GLP-1R form is constitutively active; 410,000 compounds, 1.6% hits; P43220; further: nearly all actives have a fitted effect of over 55% in size
Target sequence (P43220 whole entry, looked up): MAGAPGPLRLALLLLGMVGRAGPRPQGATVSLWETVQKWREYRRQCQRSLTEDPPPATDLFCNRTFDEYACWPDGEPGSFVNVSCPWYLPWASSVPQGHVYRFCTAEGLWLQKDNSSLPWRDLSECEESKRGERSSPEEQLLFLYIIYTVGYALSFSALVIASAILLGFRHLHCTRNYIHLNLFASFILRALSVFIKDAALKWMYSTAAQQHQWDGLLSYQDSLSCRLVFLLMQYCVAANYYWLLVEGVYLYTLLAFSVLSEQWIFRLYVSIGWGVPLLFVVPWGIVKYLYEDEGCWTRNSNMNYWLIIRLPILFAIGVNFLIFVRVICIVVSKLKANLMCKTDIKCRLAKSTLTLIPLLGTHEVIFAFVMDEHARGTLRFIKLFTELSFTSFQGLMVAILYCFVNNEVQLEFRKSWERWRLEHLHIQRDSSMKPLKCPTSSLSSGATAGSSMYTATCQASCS
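Seeding at 200 cells/uL, 12 h culture, 24 hr compound treatment, then luciferase reagent and a luminescence read; cells are HEK293 stably expressing a constitutively active GLP-1R plus cAMP-responsive luciferase.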
GLP1R cytotox: cytotoxic in the GLP-1 receptor inverse agonist counter-screen | HEK293 cAMP-luciferase reporter cells, luminescence, 24 h | Potency, µM (highest dose often 38.3 µM), hits mostly inhibitors | 410,000 compounds, 0.13% hits | AID 624418;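 further: loss of luciferase light is scored as toxicity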
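Compound-treated cells are incubated 24 hr at 37 deg C under 5% CO2 after a 12 hour attachment period, then luciferase detection reagent is added and luminescence is measured following 12 min at room temperature; lowered signal indicates toxicity.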
GLP-1R agonist: activates the human GLP-1 receptor; P43220; HEK293 GLP-1R CRE-luciferase, luminescence, 4-6 h; cells express a hypersensitive GLP-1R form; Potency, µM (top dose mostly 45.6 µM), hits mostly activators; 380,000 compounds, 0.007% hits
VP16 counter: counter-screen for ROR gamma inhibitors: Gal4-VP16 reporter. Potency, µM (top dose mostly 53.6 µM), actives largely listed as inhibitors. Drosophila S2 Gal4-VP16 UAS-luciferase, luminescence, 20 h. 310,000 compounds, 3.5% hits;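 further: Gal4-VP16 expression switched on by copper sulfate through the metallothionein promoter; nearly all actives have a fitted effect of over 50% in size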
RORg inh: inhibitors of mouse ROR gamma transcriptional activity; 310,000 compounds, 5.4% hits; Drosophila S2 Gal4-RORgamma UAS-luciferase reporter, 20 h; P51450; Potency, µM (series often up to 53.6 µM), most hits filed as inhibitors; further: nearly all actives have a fitted effect of over 60% in size
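In this cell-based reporter format, copper sulfate (700 uM final) drives Gal4–ROR gamma fusion expression from a metallothionein promoter in Drosophila Schneider cells; compounds preincubated 1 hr, reporter read after 20 hr at ambient temperature.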
Large screens that a line does not name were inactive; ! = repeats disagree. The list is not random: actives were taken first. Their share in the collection is about 5.9%. The call rests on the fitted dose curve; in most records, active means well fitted curve in the direction sought with a large enough effect; inconclusive means small, poorly fitted or top-dose-only effect, or another doubt; inactive means no such curve, though single readings can be large; an effect the other way counts as inactive or inconclusive.

Cc1cccc(NC(=O)CSc2cn(CC(=O)N3CCCCCC3)c3ccccc23)c1	none (no result: GLP-1R agonist, VP16 counter, RORg inh)
OC(c1ccccc1)C(NCCNCc1ccccc1)c1ccccc1 (centres undefined)	GLP-1R inv ag 7.9µM (no result: VP16 counter, RORg inh)
CCN1/C(=C\C(=S)Nc2ccccc2)Sc2ccccc21	GLP-1R inv ag inconclusive, GLP1R cytotox inconclusive, VP16 counter inconclusive, RORg inh 3.98µM
O=C(CSc1nnnn1-c1cccc2c1CCCC2)N1CCCC1	GLP-1R inv ag inconclusive, VP16 counter inconclusive
O=C(CCc1ccccc1)NNC(=S)NCCc1ccccc1	VP16 counter inconclusive, RORg inh 7.9µM
O=C(Nc1ccc2ccccc2c1)C(c1ccccc1)C1CCCC1 (centres undefined)	GLP-1R inv ag 5µM, VP16 counter inconclusive, RORg inh inconclusive
O=C(CSc1nnc(COc2ccc(Br)cc2)o1)N1CCOCC1	GLP1R cytotox inconclusive
Cc1cccc(NCc2ccc(O)c3ncccc23)c1C	GLP1R cytotox inconclusive, VP16 counter inconclusive, RORg inh 7.9µM
CCc1cnc2c(c1SCC(=O)NCc1ccccc1)c(=O)n(C)c(=O)n2C	none (no result: GLP-1R agonist, VP16 counter, RORg inh)
CC(C)OCCCNC(=S)NNC(=O)c1ccc(Cl)c(Cl)c1	VP16 counter inconclusive, RORg inh 14.1µM
CC(=O)NC(c1cccs1)c1cc(Cl)c2ccccc2c1O (centres undefined)	none (no result: GLP-1R inv ag, GLP1R cytotox, VP16 counter, RORg inh)
Cc1ccc(C(=O)OCC(=O)NCc2cccc(Cl)c2)cc1S(=O)(=O)N1CCCCC1	GLP-1R inv ag 5µM (no result: VP16 counter, RORg inh)
O=C(/C=C/c1cccs1)Nc1ccncc1	none
O=C(N/N=C/c1ccccn1)c1sc2ccccc2c1Cl	GLP-1R inv ag inconclusive, GLP1R cytotox inconclusive, VP16 counter 3.2µM, RORg inh 2.8µM
CCn1c(-c2ccco2)n[nH]c1=S	VP16 counter inconclusive, RORg inh 16µM
Cc1ccc(-c2nc3ccccn3c2NC(=O)c2ccco2)cc1	RORg inh 40µM
CCCc1[nH][nH]c(=O)c1C(c1cccc(Cl)c1)C(C#N)C#N (centres undefined)	none
COc1ccc(S(=O)(=O)N2c3cc(C)ccc3OCC2C(C)(C)C)cc1 (centres undefined)	GLP-1R inv ag 5.01µM
C(=N\NC1=Nc2cccc3cccc1c23)/c1ccccc1	GLP1R cytotox inconclusive, VP16 counter inconclusive, RORg inh 2.2µM
CCN(CC)c1ccc(/C=N/NC(=S)NC)c(O)c1	GLP-1R inv ag inconclusive, GLP1R cytotox inconclusive, VP16 counter 1.8µM, RORg inh 0.79µM
COc1ccc(S(=O)(=O)NCCc2csc(-c3ccc(F)cc3)n2)cc1	GLP-1R inv ag inconclusive (no result: GLP-1R agonist, VP16 counter, RORg inh)
Cc1cc(NC(=O)c2ccc(NC(=O)CCS(=O)(=O)c3cccs3)cc2)ccc1Br	GLP-1R inv ag inconclusive (no result: GLP-1R agonist, VP16 counter, RORg inh)
COc1ccc(CNS(=O)(=O)c2cnc(N)nc2)c(OC)c1	none (no result: GLP-1R agonist, VP16 counter, RORg inh)
COC(=O)c1sccc1S(=O)(=O)N(CC(=O)Nc1cc(C)cc(C)c1)c1ccc(Cl)cc1	GLP-1R inv ag inconclusive (no result: GLP-1R agonist, VP16 counter, RORg inh)
C=C(C)CCC(C)N1CCC(n2nccc2NC(=O)CCOc2ccccc2)CC1 (centres undefined)	GLP-1R inv ag 5µM
COc1ccc(NC(=S)NCCN2CCOCC2)c(OC)c1	none (no result: VP16 counter, RORg inh)
COc1cc(OC)c(NC(=O)c2nnn(Cc3ccc(C)cc3)c2N)cc1Cl	none (no result: GLP-1R agonist, VP16 counter, RORg inh)
Cc1ccccc1CNC(=O)c1cnc2sc(N3CCOCC3)nn2c1=O	none (no result: GLP-1R agonist, VP16 counter, RORg inh)
CCCn1c(CCC(=O)Nc2cc(OC)cc(OC)c2)nc2cccnc21	none (no result: GLP-1R agonist, VP16 counter, RORg inh)
Cn1nc(-c2ccccc2)cc1NC(=O)Nc1ccccc1F	GLP-1R inv ag inconclusive
COc1ccc(-n2ccn(CC(=O)NCCc3ccccc3)c(=O)c2=O)cc1OC	none (no result: GLP-1R agonist, VP16 counter, RORg inh)
C=CCc1cccc(C2C(C)CCC3C(=O)N4C(CCC(C)C4c4cccc(CC=C)c4)C(=O)N32)c1 (centres undefined)	none (no result: GLP-1R inv ag, GLP1R cytotox, GLP-1R agonist)
CCOc1ccc(NC(=S)Nc2cc(-c3ccccc3)[nH]n2)cc1	GLP-1R inv ag inconclusive, GLP1R cytotox inconclusive, VP16 counter 3.5µM, RORg inh 1.8µM
Cc1ccc(NC(=O)NC(=S)NC(=O)c2ccccc2)cc1	GLP-1R inv ag inconclusive, GLP1R cytotox inconclusive, VP16 counter inconclusive, RORg inh 2.5µM
COc1ccccc1-c1nnc(NC(=O)c2ccccc2F)o1	VP16 counter 2.8µM, RORg inh 2µM
Cc1ccc(CNC(=O)c2sc3nc4n(c(=O)c3c2C)CCCC4)cc1	none (no result: GLP-1R agonist, VP16 counter, RORg inh)
Clc1ccc(/C=N/NC2=Nc3cccc4cccc2c34)cc1	GLP-1R inv ag inconclusive, GLP1R cytotox inconclusive, VP16 counter 14µM, RORg inh 2µM
CCN1C(=O)C(CC(=O)Nc2ccccc2Cl)N(NC(=O)c2cccc(F)c2)C1=S (centres undefined)	GLP-1R inv ag inconclusive, VP16 counter inconclusive, RORg inh 11µM
COc1ccc2c(c1)CCc1c(C(=O)N3CC4(C)CC3CC(C)(C)C4)noc1-2 (centres undefined)	GLP-1R inv ag 13µM, VP16 counter inconclusive
COc1ccc(N2C(=O)CSC23C(=O)N(CC(=O)NCc2ccccc2)c2ccccc23)cc1 (centres undefined)	none (no result: VP16 counter, RORg inh)
Cc1ccccc1CN1CCCN(CC(=O)Nc2c(C)cccc2C)S1(=O)=O	none (no result: GLP-1R agonist, VP16 counter, RORg inh)
CCOC(=O)CC(=O)CSc1nc2sc(C)cc2c(=O)n1Cc1ccco1	VP16 counter 22.4µM, RORg inh inconclusive
O=C(Nc1ccccc1)N1CCc2ccccc21	none
Cc1cc(C(=O)COC(=O)c2ccccc2NCCO)c(C)n1CC1CCCO1 (centres undefined)	GLP-1R inv ag inconclusive, GLP1R cytotox inconclusive, VP16 counter 1.6µM, RORg inh 0.79µM
O=C(NC(=S)NNC(=O)c1ccco1)c1ccccc1	VP16 counter 11µM, RORg inh 11µM
